According to PubChem BioAssay (NCI):
Compounds without any hit were thinned out: in the full panel of roughly 79,000, 15% have a hit. A number with no mark means an inactive call. Calls of active or inactive are those of the source. Rule as the data show it: active = growth inhibition above about 70%; inactive = the rest.

Columns and labels:
[1] = NCI Yeast Anticancer Drug Screen. Data for the rad50 strain (AID 155);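 also: 0% = growth of vehicle-only cultures of the same strain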; conditions: S. cerevisiae rad50 strain growth inhibition, hits give high values
Method in brief: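 Inhibition values express reduced yeast growth in compound-treated cultures relative to vehicle-treated controls.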

[2] = NCI Yeast Anticancer Drug Screen. Data for the mec2-1 strain (AID 157); conditions: S. cerevisiae mec2-1 strain, hits give high values
Method in brief: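 Yeast mec2-1 mutant treated with compound. Readout: growth inhibition vs vehicle controls.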

[3] = NCI Yeast Anticancer Drug Screen. Data for the sgs1 mgt1 strain (AID 161);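 also: 0% = growth of cultures given vehicle only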; conditions: S. cerevisiae sgs1 mgt1 strain, hits give high values
Method in brief: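 Test agents were incubated with a DNA-repair-mutant yeast strain. Growth was then read and compared against vehicle-treated controls.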

[4] = NCI Yeast Anticancer Drug Screen. Data for the cln2 rad14 strain (AID 165);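 also: 0% = growth equal to vehicle treated cultures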; conditions: S. cerevisiae cln2 rad14 strain, hits give high values
Method in brief: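 cln2 rad14 yeast strain; compound exposure; growth inhibition read vs vehicle controls.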

[5] = NCI Yeast Anticancer Drug Screen. Data for the bub3 strain (AID 167); conditions: S. cerevisiae bub3 mutant strain, hits give high values
Method in brief: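 Steps: expose the mutant yeast strain to compound; grow alongside vehicle-treated cultures; measure growth; express inhibition against the vehicle cultures.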

[6] = NCI Yeast Anticancer Drug Screen. Data for the mlh1 rad18 strain (AID 175); conditions: S. cerevisiae mlh1 rad18 strain growth inhibition, hits give high values
Method in brief: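 Yeast w/ defined DNA-repair lesions; compound exposure; growth vs vehicle controls → % inhibition.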

[7] = at 5.0 µM (retest, dose inferred, filed as 0.5)
[8] = at 50.0 µM (retest, dose inferred, filed as 5.0)

| Compound | growth inhibition [1, 7] | growth inhibition [1, 8] | growth inhibition ([1]; at 50.0 µM) | growth inhibition [2, 7] | growth inhibition [2, 8] | growth inhibition ([2]; at 50.0 µM) | growth inhibition [3, 7] | growth inhibition [3, 8] | growth inhibition ([3]; at 50.0 µM) | growth inhibition [4, 7] | growth inhibition [4, 8] | growth inhibition ([4]; at 50.0 µM) | growth inhibition [5, 7] | growth inhibition [5, 8] | growth inhibition ([5]; at 50.0 µM) | growth inhibition [6, 7] | growth inhibition [6, 8] | growth inhibition ([6]; at 50.0 µM) |
| --- | --- | --- | --- | --- | --- | --- | --- | --- | --- | --- | --- | --- | --- | --- | --- | --- | --- | --- |
| Cc1cc[n+](C2C(=O)c3ccccc3C(=O)C2Nc2cc(Cl)ccc2Cl)cc1 (configuration not stated) | 19% | 96% (active) | 96.8% (active) | 11% | 98% (active) | 98.8% (active) | 11% | 99% (active) | 78.9% (active) | 5% | 95% (active) | 66.2% | 15% | 98% (active) | 98.5% (active) | 12% | 98% (active) | 94.5% (active) |
| CC(C)c1cc([N+](=O)[O-])cc([N+](=O)[O-])c1O | 9% | 88% (active) | 82.4% (active) | -20% | 90% (active) | 62.1% | 1% | 87% (active) | 86.1% (active) | 8% | 82% (active) | 58% | -4% | 85% (active) | 55.5% | 6% | 90% (active) | 80.7% (active) |
| CN(C)N(P(N)(Cl)(c1ccccc1)c1ccccc1)P(N)(Cl)(c1ccccc1)c1ccccc1 | 13% | 90% (active) | 63.2% | 22% | 97% (active) | 54.5% | -221% | 96% (active) | 44.9% | 0% | 88% (active) | 58.5% | 4% | 88% (active) | 49.5% | 25% | 96% (active) | 50.6% |
| O=C1N[C@H]2[C@H](O)[C@H](O)[C@@H](O)[C@H](O)[C@@H]2c2cc3c(c(O)c21)OCO3 | 12% | 70% (active) | 69% | 19% | 70% (active) | 65.8% | 17% | 58% | 67.2% | 32% | 66% | 69% | 19% | 60% | 68.7% | 26% | 84% (active) | 58.2% |
| O=S(O)O.O=S(O)O.[Co].[NH2-].[NH2-].[NH2-].[NH2-] | 7% | 21% | -5.55% | -1% | 7% | 29.4% | 20% | 22% | 2.5% | 33% | 16% | 47.9% | 12% | 5% | -5.25% | 3% | 26% | 16% |
| CCOP(=O)(OCC)/C(C#N)=C/c1ccc(Br)cc1 | -14% | 95% (active) | 92.3% (active) | -14% | 97% (active) | 94% (active) | -18% | 95% (active) | 92.8% (active) | -20% | 96% (active) | 91.6% (active) | 11% | 97% (active) | 91.8% (active) | -19% | 97% (active) | 92% (active) |
| COc1cc(C(CC(=O)N(CCCl)CCCl)c2ccc3c(c2)OCO3)cc(OC)c1OC (configuration not stated) | 3% | 0% | 6.9% | 0% | -2% | 10.1% | 13% | 2% | 20.8% | 0% | -15% | 25.5% | 2% | -2% | -2.7% | -2% | 0% | 46.1% |
| Cc1cc(OC(=O)N(CCCl)CCCl)c(C(C)C)cc1N=O | 19% | 91% (active) | 97.3% (active) | 20% | 97% (active) | 97.5% (active) | 17% | 96% (active) | 78.5% (active) | 10% | 92% (active) | 97.2% (active) | 1% | 94% (active) | 18.8% | 33% | 97% (active) | 97.7% (active) |
| N#CC(C#N)=Cc1c(O)ccc2ccccc12 | 15% | 76% (active) | 78.5% (active) | -2% | 45% | 51.3% | 2% | 32% | 66% | 18% | 48% | 61.2% | 10% | 62% | 68% | 19% | 81% (active) | 81.5% (active) |
